{"source": "the supplement of paper PMC4466140"}
{"target": "ScBbc1", "test": "SPOT peptide array binding signal intensity (averaged, normalized) (arbitrary units (background-subtracted, floor 0; scale differs between SH3 domains)); higher = stronger binding of the SH3 domain to the peptide", "procedure,_shortened": "(§1)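 Spot intensities were captured after detection with anti-GST antibody, an HRP-linked anti-mouse secondary and luminol, and quantified with Genespotter. The probes were GST-fused SH3 domains from four yeast species, produced in E. coli BL21(DE3), purified on glutathione Sepharose and incubated at 10 μg/ml overnight at 4°C on cellulose-bound synthetic 15-mer peptides with cysteines replaced by serines. Binding signal is the normalized, background-subtracted spot intensity averaged over replicates, and its arbitrary units differ between domains.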"}
{"binder": "EQEEIAPSLPSRNSI", "SPOT peptide array binding signal intensity": "≤ 0"}
{"target": "ScBem1-D1", "test": "SPOT peptide array binding signal intensity (averaged, normalized) (arbitrary units (background-subtracted, floor 0; scale differs between SH3 domains)); higher = stronger binding of the SH3 domain to the peptide", "procedure,_shortened": "as §1"}
{"binder": "EQEEIAPSLPSRNSI", "SPOT peptide array binding signal intensity": "≤ 0"}
{"target": "ScBzz1-D1", "test": "SPOT peptide array binding signal intensity (averaged, normalized) (arbitrary units (background-subtracted, floor 0; scale differs between SH3 domains)); higher = stronger binding of the SH3 domain to the peptide", "procedure,_shortened": "as §1"}
{"binder": "EQEEIAPSLPSRNSI", "SPOT peptide array binding signal intensity": 7}
{"target": "ScBzz1-D2", "test": "SPOT peptide array binding signal intensity (averaged, normalized) (arbitrary units (background-subtracted, floor 0; scale differs between SH3 domains)); higher = stronger binding of the SH3 domain to the peptide", "procedure,_shortened": "as §1"}
{"binder": "EQEEIAPSLPSRNSI", "SPOT peptide array binding signal intensity": 1}
{"target": "ScCyk3", "test": "SPOT peptide array binding signal intensity (averaged, normalized) (arbitrary units (background-subtracted, floor 0; scale differs between SH3 domains)); higher = stronger binding of the SH3 domain to the peptide", "procedure,_shortened": "as §1"}
{"binder": "EQEEIAPSLPSRNSI", "SPOT peptide array binding signal intensity": 1}
{"target": "ScFus1", "test": "SPOT peptide array binding signal intensity (averaged, normalized) (arbitrary units (background-subtracted, floor 0; scale differs between SH3 domains)); higher = stronger binding of the SH3 domain to the peptide", "procedure,_shortened": "as §1"}
{"binder": "EQEEIAPSLPSRNSI", "SPOT peptide array binding signal intensity": 1}
{"target": "ScHof1", "test": "SPOT peptide array binding signal intensity (averaged, normalized) (arbitrary units (background-subtracted, floor 0; scale differs between SH3 domains)); higher = stronger binding of the SH3 domain to the peptide", "procedure,_shortened": "as §1"}
{"binder": "EQEEIAPSLPSRNSI", "SPOT peptide array binding signal intensity": 1.5}
{"target": "ScHse1", "test": "SPOT peptide array binding signal intensity (averaged, normalized) (arbitrary units (background-subtracted, floor 0; scale differs between SH3 domains)); higher = stronger binding of the SH3 domain to the peptide", "procedure,_shortened": "as §1"}
{"binder": "EQEEIAPSLPSRNSI", "SPOT peptide array binding signal intensity": 7}
{"target": "ScLsb1", "test": "SPOT peptide array binding signal intensity (averaged, normalized) (arbitrary units (background-subtracted, floor 0; scale differs between SH3 domains)); higher = stronger binding of the SH3 domain to the peptide", "procedure,_shortened": "as §1"}
{"binder": "EQEEIAPSLPSRNSI", "SPOT peptide array binding signal intensity": 127}
{"target": "ScLsb2", "test": "SPOT peptide array binding signal intensity (averaged, normalized) (arbitrary units (background-subtracted, floor 0; scale differs between SH3 domains)); higher = stronger binding of the SH3 domain to the peptide", "procedure,_shortened": "as §1"}
{"binder": "EQEEIAPSLPSRNSI", "SPOT peptide array binding signal intensity": 8}
{"target": "ScLsb3", "test": "SPOT peptide array binding signal intensity (averaged, normalized) (arbitrary units (background-subtracted, floor 0; scale differs between SH3 domains)); higher = stronger binding of the SH3 domain to the peptide", "procedure,_shortened": "as §1"}
{"binder": "EQEEIAPSLPSRNSI", "SPOT peptide array binding signal intensity": 4150}
{"target": "ScLsb4", "test": "SPOT peptide array binding signal intensity (averaged, normalized) (arbitrary units (background-subtracted, floor 0; scale differs between SH3 domains)); higher = stronger binding of the SH3 domain to the peptide", "procedure,_shortened": "as §1"}
{"binder": "EQEEIAPSLPSRNSI", "SPOT peptide array binding signal intensity": 2440}
{"target": "ScMyo3", "test": "SPOT peptide array binding signal intensity (averaged, normalized) (arbitrary units (background-subtracted, floor 0; scale differs between SH3 domains)); higher = stronger binding of the SH3 domain to the peptide", "procedure,_shortened": "as §1"}
{"binder": "EQEEIAPSLPSRNSI", "SPOT peptide array binding signal intensity": "≤ 0"}
{"target": "ScMyo5", "test": "SPOT peptide array binding signal intensity (averaged, normalized) (arbitrary units (background-subtracted, floor 0; scale differs between SH3 domains)); higher = stronger binding of the SH3 domain to the peptide", "procedure,_shortened": "as §1"}
{"binder": "EQEEIAPSLPSRNSI", "SPOT peptide array binding signal intensity": "≤ 0"}
{"target": "ScNbp2", "test": "SPOT peptide array binding signal intensity (averaged, normalized) (arbitrary units (background-subtracted, floor 0; scale differs between SH3 domains)); higher = stronger binding of the SH3 domain to the peptide", "procedure,_shortened": "as §1"}
{"binder": "EQEEIAPSLPSRNSI", "SPOT peptide array binding signal intensity": 2.5}
{"target": "ScPex13", "test": "SPOT peptide array binding signal intensity (averaged, normalized) (arbitrary units (background-subtracted, floor 0; scale differs between SH3 domains)); higher = stronger binding of the SH3 domain to the peptide", "procedure,_shortened": "as §1"}
{"binder": "EQEEIAPSLPSRNSI", "SPOT peptide array binding signal intensity": 646}
{"target": "ScRvs167", "test": "SPOT peptide array binding signal intensity (averaged, normalized) (arbitrary units (background-subtracted, floor 0; scale differs between SH3 domains)); higher = stronger binding of the SH3 domain to the peptide", "procedure,_shortened": "as §1"}
{"binder": "EQEEIAPSLPSRNSI", "SPOT peptide array binding signal intensity": 244}
{"target": "ScSho1", "test": "SPOT peptide array binding signal intensity (averaged, normalized) (arbitrary units (background-subtracted, floor 0; scale differs between SH3 domains)); higher = stronger binding of the SH3 domain to the peptide", "procedure,_shortened": "as §1"}
{"binder": "EQEEIAPSLPSRNSI", "SPOT peptide array binding signal intensity": "≤ 0"}
{"target": "ScSla1-D1-D2", "test": "SPOT peptide array binding signal intensity (averaged, normalized) (arbitrary units (background-subtracted, floor 0; scale differs between SH3 domains)); higher = stronger binding of the SH3 domain to the peptide", "procedure,_shortened": "as §1"}
{"binder": "EQEEIAPSLPSRNSI", "SPOT peptide array binding signal intensity": 1}
{"target": "ScSla1-D3", "test": "SPOT peptide array binding signal intensity (averaged, normalized) (arbitrary units (background-subtracted, floor 0; scale differs between SH3 domains)); higher = stronger binding of the SH3 domain to the peptide", "procedure,_shortened": "as §1"}
{"binder": "EQEEIAPSLPSRNSI", "SPOT peptide array binding signal intensity": 1}
{"target": "SpAbp1-D1", "test": "SPOT peptide array binding signal intensity (averaged, normalized) (arbitrary units (background-subtracted, floor 0; scale differs between SH3 domains)); higher = stronger binding of the SH3 domain to the peptide", "procedure,_shortened": "as §1"}
{"binder": "EQEEIAPSLPSRNSI", "SPOT peptide array binding signal intensity": 1}
{"target": "SpBbc1", "test": "SPOT peptide array binding signal intensity (averaged, normalized) (arbitrary units (background-subtracted, floor 0; scale differs between SH3 domains)); higher = stronger binding of the SH3 domain to the peptide", "procedure,_shortened": "as §1"}
{"binder": "EQEEIAPSLPSRNSI", "SPOT peptide array binding signal intensity": 2}
{"target": "SpBzz1-D1", "test": "SPOT peptide array binding signal intensity (averaged, normalized) (arbitrary units (background-subtracted, floor 0; scale differs between SH3 domains)); higher = stronger binding of the SH3 domain to the peptide", "procedure,_shortened": "as §1"}
{"binder": "EQEEIAPSLPSRNSI", "SPOT peptide array binding signal intensity": "≤ 0"}
{"target": "SpBzz1-D2", "test": "SPOT peptide array binding signal intensity (averaged, normalized) (arbitrary units (background-subtracted, floor 0; scale differs between SH3 domains)); higher = stronger binding of the SH3 domain to the peptide", "procedure,_shortened": "as §1"}
{"binder": "EQEEIAPSLPSRNSI", "SPOT peptide array binding signal intensity": 1}
{"target": "SpCyk3", "test": "SPOT peptide array binding signal intensity (averaged, normalized) (arbitrary units (background-subtracted, floor 0; scale differs between SH3 domains)); higher = stronger binding of the SH3 domain to the peptide", "procedure,_shortened": "as §1"}
{"binder": "EQEEIAPSLPSRNSI", "SPOT peptide array binding signal intensity": "≤ 0"}
{"target": "SpHof1", "test": "SPOT peptide array binding signal intensity (averaged, normalized) (arbitrary units (background-subtracted, floor 0; scale differs between SH3 domains)); higher = stronger binding of the SH3 domain to the peptide", "procedure,_shortened": "as §1"}
{"binder": "EQEEIAPSLPSRNSI", "SPOT peptide array binding signal intensity": 1}
{"target": "SpHof1-2", "test": "SPOT peptide array binding signal intensity (averaged, normalized) (arbitrary units (background-subtracted, floor 0; scale differs between SH3 domains)); higher = stronger binding of the SH3 domain to the peptide", "procedure,_shortened": "as §1"}
{"binder": "EQEEIAPSLPSRNSI", "SPOT peptide array binding signal intensity": "≤ 0"}
{"target": "SpHof1-3", "test": "SPOT peptide array binding signal intensity (averaged, normalized) (arbitrary units (background-subtracted, floor 0; scale differs between SH3 domains)); higher = stronger binding of the SH3 domain to the peptide", "procedure,_shortened": "as §1"}
{"binder": "EQEEIAPSLPSRNSI", "SPOT peptide array binding signal intensity": 0.75}
{"target": "SpHse1", "test": "SPOT peptide array binding signal intensity (averaged, normalized) (arbitrary units (background-subtracted, floor 0; scale differs between SH3 domains)); higher = stronger binding of the SH3 domain to the peptide", "procedure,_shortened": "as §1"}
{"binder": "EQEEIAPSLPSRNSI", "SPOT peptide array binding signal intensity": "≤ 0"}
{"target": "SpLsb1", "test": "SPOT peptide array binding signal intensity (averaged, normalized) (arbitrary units (background-subtracted, floor 0; scale differs between SH3 domains)); higher = stronger binding of the SH3 domain to the peptide", "procedure,_shortened": "as §1"}
{"binder": "EQEEIAPSLPSRNSI", "SPOT peptide array binding signal intensity": 13}
{"target": "SpLsb4", "test": "SPOT peptide array binding signal intensity (averaged, normalized) (arbitrary units (background-subtracted, floor 0; scale differs between SH3 domains)); higher = stronger binding of the SH3 domain to the peptide", "procedure,_shortened": "as §1"}
{"binder": "EQEEIAPSLPSRNSI", "SPOT peptide array binding signal intensity": 4140}
{"target": "SpMyo1", "test": "SPOT peptide array binding signal intensity (averaged, normalized) (arbitrary units (background-subtracted, floor 0; scale differs between SH3 domains)); higher = stronger binding of the SH3 domain to the peptide", "procedure,_shortened": "as §1"}
{"binder": "EQEEIAPSLPSRNSI", "SPOT peptide array binding signal intensity": "≤ 0"}
{"target": "SpNbp2", "test": "SPOT peptide array binding signal intensity (averaged, normalized) (arbitrary units (background-subtracted, floor 0; scale differs between SH3 domains)); higher = stronger binding of the SH3 domain to the peptide", "procedure,_shortened": "as §1"}
{"binder": "EQEEIAPSLPSRNSI", "SPOT peptide array binding signal intensity": 5.5}
{"target": "SpPex13", "test": "SPOT peptide array binding signal intensity (averaged, normalized) (arbitrary units (background-subtracted, floor 0; scale differs between SH3 domains)); higher = stronger binding of the SH3 domain to the peptide", "procedure,_shortened": "as §1"}
{"binder": "EQEEIAPSLPSRNSI", "SPOT peptide array binding signal intensity": "≤ 0"}
{"target": "SpRvs167", "test": "SPOT peptide array binding signal intensity (averaged, normalized) (arbitrary units (background-subtracted, floor 0; scale differs between SH3 domains)); higher = stronger binding of the SH3 domain to the peptide", "procedure,_shortened": "as §1"}
{"binder": "EQEEIAPSLPSRNSI", "SPOT peptide array binding signal intensity": 450}
{"target": "SpSla1-D1-D2", "test": "SPOT peptide array binding signal intensity (averaged, normalized) (arbitrary units (background-subtracted, floor 0; scale differs between SH3 domains)); higher = stronger binding of the SH3 domain to the peptide", "procedure,_shortened": "as §1"}
{"binder": "EQEEIAPSLPSRNSI", "SPOT peptide array binding signal intensity": 2}
{"target": "SpSla1-D3", "test": "SPOT peptide array binding signal intensity (averaged, normalized) (arbitrary units (background-subtracted, floor 0; scale differs between SH3 domains)); higher = stronger binding of the SH3 domain to the peptide", "procedure,_shortened": "as §1"}
{"binder": "EQEEIAPSLPSRNSI", "SPOT peptide array binding signal intensity": 1}
